Assay outcomes: PubChem BioAssay, National Center for Advancing Translational Sciences (NCATS)
4-MU autofl = qHTS Assay for Spectroscopic Profiling in 4-MU Spectral Region; compound autofluorescence, 340/450 nm, 4-MU equivalents; hits give high values; max dye-equivalent concentration, M; actives 11% (n = 59,000); AID 589, 2007; in the data active = max dye-equivalent concentration above about 10 nM; inconclusive = mostly about 1.1 nM to 9.6 nM
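Compounds in 100 mM Tris, pH 8.0, incubated 15 min at room temperature, then fluorescence read at 340 nm excitation/450 nm emission. Signal converted to 4-MU dye-equivalent concentration using an on-plate six-point 4-MU standard curve.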
A350 fluor = qHTS Assay for Spectroscopic Profiling in A350 Spectral Region; AID 590, 2007; max dye-equivalent concentration, M; actives 11% (n = 59,000); Compound autofluorescence, 340/450 nm, Alexa 350 dye-equivalents; hits give high values; in the data active = max dye-equivalent concentration above about 10 nM; inconclusive = mostly about 1.1 nM to 9.6 nM
HSD17B inhib = qHTS Assay for Inhibitors of HSD17B4, hydroxysteroid (17-beta) dehydrogenase 4; 3-hydroxyacyl-CoA dehydrogenase type-2 (Homo sapiens), Q99714; actives 7.6% (n = 75,000); Potency, µM (doses to about 57.1 µM), without a hit: at the top dose activity change, negative = inhibition, most hits filed as inhibitors; recombinant HSD17B10, NADH fluorescence kinetic;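 note: the protocol describes HADH2 (HSD17B10) and not the HSD17B4 of the title; potency is the fitted concentration of half-maximal effect; % is set by controls: 0 for no effect and ±100 for the full control effect; nearly all actives have a fitted effect of over 70% in size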
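20 nM HADH2, pH 9.0 Tris/Tween; cpd preinc 15 min RT; start w/ 1 mM NAD+ + 90 uM b-hydroxybutyryl-CoA; kinetic fluor ex360/em450 q30s x 4 min; delta last-first.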
AID923 = qHTS Assay for Allosteric/Competitive Inhibitors of Caspase-1: Spectroscopic Profiling in AFC Spectral Region | compound fluorescence, AFC spectral region (405/520 nm) | actives 1.1% (n = 75,000) | Potency, µM (doses to about 57.5 µM), for inactives: top-dose fluorescence increase, most hits filed as activators; note: potency is the fitted concentration of half-maximal effect; 0% is about no effect
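Titrations up to 57 uM read every 20 sec for 3 min (405/520 nm) with 50 nM caspase 1 and 5 uM Ac-WEHD-AFC, pH 7.5 HEPES buffer. Fluorescence-vs-time intercept gave baseline, scaled against on-plate AFC standard.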
HADH2 inhib = qHTS Assay for Inhibitors of HADH2 (Hydroxyacyl-Coenzyme A Dehydrogenase, Type II); actives 3.4% (n = 73,000); recombinant HADH2, NADH fluorescence, beta-hydroxybutyryl-CoA; 3-hydroxyacyl-CoA dehydrogenase type-2 (Homo sapiens), Q99714; Potency, µM (top dose mostly 57.1 µM), inactives show at the top dose activity change, negative = inhibition, most hits filed as inhibitors; AID 886, 2007; note: potency is the fitted concentration of half-maximal effect; % is set by controls: 0 for no effect and ±100 for the full control effect; nearly all actives have a fitted effect of over 60% in size
Target sequence (Q99714 whole entry, looked up, one chain of several): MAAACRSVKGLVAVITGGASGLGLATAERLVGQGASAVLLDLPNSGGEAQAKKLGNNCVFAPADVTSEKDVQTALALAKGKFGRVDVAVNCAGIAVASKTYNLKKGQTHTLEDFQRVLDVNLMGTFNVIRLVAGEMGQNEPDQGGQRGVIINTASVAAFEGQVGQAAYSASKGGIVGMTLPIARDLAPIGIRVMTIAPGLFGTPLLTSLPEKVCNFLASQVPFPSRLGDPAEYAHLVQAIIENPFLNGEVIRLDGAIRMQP
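Activity measured as NADH fluorescence gain (360/450 nm), taken as the change between first and last reads of a 4-min kinetic run. Conditions: pH 9.0 Tris buffer, 20 nM E. coli-expressed His-tagged enzyme, 1 mM NAD+, 90 uM beta-hydroxybutyryl-CoA; 15-min compound preincubation.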
* hit, by the source's call; [ ] = another dose, or the depositor's remark. An excerpt weighted towards active compounds, which were near 13% of everything screened. Unless noted, calls come from the whole dose curve; as a rule, active = well fitted curve in the direction sought with a large enough effect; inconclusive = small, poorly fitted or top-dose-only effect, or another doubt; inactive = no such curve, though single readings can be large; an effect the other way counts as inactive or inconclusive.

CC(=O)N[C@@H]1C(O)OC(CO)C(O)C1O (some centres undefined) was read as HSD17B inhib 1% and AID923 0%.
For COc1ccc(C2C(C(=O)NCCN3CCOCC3)c3ccccc3C(=O)N2C)cc1OC (centres undefined) the results were 4-MU autofl 1.7e-08M*, A350 fluor 1.7e-08M*, HSD17B inhib 1%, AID923 0% and HADH2 inhib -1%.
Screening CCCCNC(=O)COC(=O)c1cc2c(C)nn(-c3ccccc3)c2s1 returned 4-MU autofl inactive, A350 fluor inactive, HSD17B inhib 10µM*, AID923 0% and HADH2 inhib 62%.
N#Cc1nc(COc2cccc(Cl)c2)oc1N1CCCC1 was read as HSD17B inhib 8%, AID923 -3% and HADH2 inhib 0%.
O=C(c1cn[nH]c1)c1cc(F)ccc1O was read as 4-MU autofl inactive, A350 fluor inactive, HSD17B inhib -8%, AID923 -1% and HADH2 inhib -22%.
Cc1cc(NC(=O)COC(=O)CSc2nc3cc(Cl)ccc3n2Cc2ccccc2)no1 was read as 4-MU autofl 4.6e-08M*, A350 fluor 5.7e-08M*, HSD17B inhib -5%, AID923 -2% and HADH2 inhib 14%.
Cc1c(C)c2c(c(C)c1O)CC[C@@](C)(C(=O)O)O2 was read as 4-MU autofl inactive, A350 fluor inactive, HSD17B inhib 4%[25.6 µM], AID923 -2%[25.7 µM] and HADH2 inhib -16%[25.6 µM].
`CC(=O)[C@]1(O)CCC2C3CCC4=CC(=O)CC[C@@]4(C)C3CC[C@]21C` (some centres undefined) gave HSD17B inhib 6% and AID923 0%.
Screening Cc1ccc(C2CC(=O)c3cnc(N4CCN(c5ccccc5)CC4)nc3C2)cc1 (centres undefined) returned 4-MU autofl 1.5e-08M*, A350 fluor 1.8e-08M*, HSD17B inhib inconclusive, AID923 -2% and HADH2 inhib 25µM*.
`CCOC(=O)c1c(-c2ccccc2)oc2ccc(O)c(CN3CCOCC3)c12` gave 4-MU autofl inactive, A350 fluor inactive, HSD17B inhib -19%, AID923 -1% and HADH2 inhib -7%.
`N#Cc1nc(-c2ccco2)oc1N1CCN(c2cccc(Cl)c2)CC1` gave 4-MU autofl inactive, A350 fluor inactive, HSD17B inhib 32µM*, AID923 2% and HADH2 inhib inactive.
`O=C1CCC(C(=O)Nc2cccc3ccccc23)N1` (centres undefined) gave 4-MU autofl inactive, A350 fluor inactive, HSD17B inhib 0%, AID923 0% and HADH2 inhib -12%.
Cc1ccc2nc(C)cc(OCC(=O)O)c2c1 was read as 4-MU autofl inactive, A350 fluor inactive, HSD17B inhib 0%, AID923 -1% and HADH2 inhib -4%.
Cc1ccc2c(c1)c1c(n2CC(O)Cn2nc(C)c(Br)c2C)C(=O)CCC1 (centres undefined) was read as 4-MU autofl 2.2e-08M*, A350 fluor 2e-08M*, HSD17B inhib inconclusive, AID923 0% and HADH2 inhib 4%.
`CN1CCN(CCCNC(=O)Nc2cccc3ccccc23)CC1` gave 4-MU autofl inactive, A350 fluor inactive, HSD17B inhib 32µM*, AID923 0% and HADH2 inhib 43%.
For O=C(O)c1cccc(CN2C(=O)SC(Nc3ccccc3)C2=O)c1 (centres undefined) the results were 4-MU autofl 5.2e-08M*, A350 fluor 6.2e-08M*, HSD17B inhib 12%, AID923 3% and HADH2 inhib -15%.
Screening O=c1[nH]c2c(cc1CNCCN1CCOCC1)c(-c1cccc(F)c1)nn2-c1ccccc1 returned 4-MU autofl inconclusive, A350 fluor 1e-08M*, HSD17B inhib 25µM*, AID923 1% and HADH2 inhib inactive.
Screening Cc1ccc(-n2c(N)c(C(=O)N3CCOCC3)sc2=S)cc1 returned 4-MU autofl inactive, A350 fluor inactive, HSD17B inhib inconclusive, AID923 -2% and HADH2 inhib 1.6µM*.
C=CCn1c(SCC(=O)Nc2ccc3c(c2)CCC3)nnc1-c1cccs1 was read as 4-MU autofl inactive, A350 fluor inactive, HSD17B inhib 3%, AID923 2% and HADH2 inhib -2%.
`Oc1ccc([C@@H]2CNCc3sccc32)cc1O` gave 4-MU autofl inconclusive, A350 fluor inconclusive, HSD17B inhib 10µM*, AID923 -2% and HADH2 inhib 0.32µM*.
Screening COc1ccccc1N(C(=O)c1snc(C(N)=O)c1N)C(C(=O)NCCC(C)C)c1ccco1 (centres undefined) returned 4-MU autofl 2.4e-07M*, A350 fluor 2.2e-07M*, HSD17B inhib inconclusive, AID923 13% and HADH2 inhib -15%.
COC(=O)CSc1nnc2n(-c3ccc(OC)cc3)c(=O)c3c4c(sc3n12)CCCCC4 was read as 4-MU autofl 2.2e-08M* and A350 fluor 2.5e-08M*.
Screening COc1ccc(CN(Cc2cc3cc4c(cc3[nH]c2=O)OCO4)C(=O)NC2CCCCC2)cc1 returned 4-MU autofl 1.4e-07M*, A350 fluor 1.2e-07M*, HSD17B inhib 32µM*, AID923 0% and HADH2 inhib inconclusive.
For CC1(C)NC(=O)N(CC(O)CN2CCCCC2)C1=O (centres undefined) the results were 4-MU autofl 2.3e-08M*, A350 fluor 2.4e-08M*, HSD17B inhib inconclusive, AID923 0% and HADH2 inhib 10%.
`COc1ccc(C2OC3C(CO)OC(n4cnc5c(=O)[nH]c(N)nc54)C3O2)cc1` (centres undefined) gave HSD17B inhib 5% and AID923 1%.
For CN(Cc1ccccc1)C(=O)COC(=O)c1ccc2c(c1)OCO2 the results were 4-MU autofl inactive, A350 fluor inactive, HSD17B inhib -12%, AID923 1% and HADH2 inhib -3%.
`CC[C@]12CCCN3CCc4c(n(c5ccccc45)C(=O)C1)[C@H]32` gave HSD17B inhib -8% and AID923 -2%.
